Compound activity (PubChem BioAssay)
BoNT-F LC inh = BoNT/F light chain protease inhibitors, primary screen, biochemical, flow cytometry, MLPCN library. inhibition, % at 10 µM. Multiplex microsphere protease cleavage assay. actives 0.22% (n = 360,000); in the data active = inhibition above about 35%, passing the limit was not always enough; inconclusive = no clear call, values can overlap the other calls; also: plate controls were buffer without enzyme for full effect and enzyme alone for no effect
BoNT A protease = BoNT/A light chain protease inhibitors, primary screen, biochemical, flow cytometry, MLPCN library. actives 0.17% (n = 360,000). AID 588499, 2011. multiplex microsphere protease substrate cleavage. inhibition, % at 10 µM; also: plate controls were buffer without enzyme for full effect and enzyme alone for no effect
Bead autofluor = flagged as autofluorescent in microsphere protease counterscreen; actives 3.1% (n = 360,000); compound autofluorescence counterscreen, microsphere flow cytometry; stronger effect = higher value; AID 624483; fluorescence intensity (test concentration not listed); in the data active = fluorescence intensity above about 16000; inconclusive = no clear call, values can overlap the other calls
Anthrax LF prot = Bacillus anthracis LF protease inhibitors, primary screen, biochemical, multiplex microsphere, MLPCN library; Lethal factor (Bacillus anthracis), P15917; inhibition, % at 10 µM; multiplex microsphere protease cleavage assay; AID 588501, 2011; actives 0.12% (n = 360,000); also: plate controls were buffer without enzyme for full effect and enzyme alone for no effect
MazF activator = activators of E. coli MazEF toxin-antitoxin RNase, primary screen, biochemical, fluorescence, uHTS. Endoribonuclease toxin MazF (Escherichia coli (strain K12)), P0AE70. FAM/BHQ RNA-DNA oligo cleavage fluorescence, 5 h. activation, % at 20 µM. actives 0.32% (n = 350,000). AID 504720, 2011; in the data active = activation above about 50%
* = called active by the depositor; ? = inconclusive; nt = no result shown. An excerpt weighted towards active compounds, which were near 3.7% of everything screened. Rule as the data show it, unless noted: active = inhibition above about 30%; inconclusive = no clear call, values can overlap the other calls; inactive = below that.

SMILES	BoNT-F LC inh	BoNT A protease	Bead autofluor	Anthrax LF prot	MazF activator
N#Cc1ccc2ccn(CC(=O)NC3CCCCC3)c2c1	0.4	0.6	16380*	-3.5	13.8
O=C1c2ccccc2C(=O)N1Cc1nc(-c2ccccc2)no1	-5.3	-3.5	21600*	-1.1	7.3
CCC(C)(C(=O)NC1CCCC1)N(Cc1ccco1)C(=O)Cc1cccs1 (centres undefined)	-13.3	0.5	4440	1.7	-1.8
Oc1ccccc1CC=NC1CCCCC1	5.1	0.4	7025	1.7	1.2
CC(=O)c1ccc(N(C(=O)CNC(=O)c2ccco2)C(C(=O)NC2CCCC2)c2cccnc2)cc1 (centres undefined)	-0.7	-0.5	5308	0.2	9.1
CCOC(=O)Cc1csc(NC(=O)CSc2nnc(-c3ccncc3)o2)n1	-9.0	-1.1	4305	-3.2	-1.6
c1ccc(-c2nc(NCc3ccco3)c3oc4ccccc4c3n2)cc1	2.3	?	22249*	-4.3	-6.5
Cc1nc(N)[nH]c(=O)c1CCC(=O)OCC(C)C	-2.6	-1.5	23221*	-2.5	-0.5
CCN(CC)c1ccc(/C=N/NC(=O)c2c(Cl)cnn2C)c(O)c1	-8.1	0.1	2122	-2.6	-3.9
COc1cc(CNc2ncnc3c2ncn3[C@H]2CN(Cc3ccncc3)C[C@@H](CO)O2)cc(OC)c1OC	0.3	0.2	3734	3.2	nt
Nc1ccc2c(c1)oc1ccccc12	0.9	0.9	22331*	0.3	1.7
Cc1c(Cl)cccc1NC(=O)COc1ccc(S(=O)(=O)N2CCOCC2)cc1	0.8	-0.2	16522*	-2.0	-5.4
CON/C=C(\C=Nc1ccc(Cl)cc1)c1ncc(C(F)(F)F)cc1Cl	-1.1	-0.4	23332*	-3.6	2.5
C#CCOC(=O)c1csc2nnsc12	2.0	?	21747*	-3.0	2.8
O=C(COC(=O)c1ccccc1C(=O)c1ccc(Cl)cc1)NCC1CCCO1 (centres undefined)	-2.2	0.0	4189	-2.4	-13.7
COc1ccc(C(=O)NCCNC(C)=O)cc1S(=O)(=O)NCc1ccc(Cl)cc1	-5.7	-1.0	19992*	-2.2	4.0
COc1ccccc1NC(=O)CSc1nnc(COc2ccc(Cl)cc2)o1	-0.4	-0.8	5786	-1.3	0.2
O=C(O)c1ccc(OCCN2CCCC2=O)cc1	-279.2	-50.8	19644*	-35.2	4.4
Cc1cccc(NS(=O)(=O)c2ccc(C(=O)NCC(c3ccccc3)N(C)C)cc2)c1C (centres undefined)	-6.1	0.4	6112	2.3	2.1
COc1nn(CC(=O)N2N=C(C)CC2(O)C(F)(F)F)cc1[N+](=O)[O-] (centres undefined)	-4.0	-2.5	24478*	-3.0	6.3
CSc1ncnc2ncn(C)c12	3.0	-0.5	4743	0.5	8.8
CC1=NN(C(=O)Cn2ccc([N+](=O)[O-])n2)C(O)(C(F)(F)F)C1 (centres undefined)	-4.2	-0.1	2454	1.4	-5.4
O=C1CCc2cc(S(=O)(=O)Nc3ccccc3F)cc3c2N1CCC3	nt	nt	nt	nt	-2.1
O=C(NC1CCCC1)c1cccc(S(=O)(=O)N2CCCC2)c1	6.0	4.0	8341	1.1	4.6
CC(=O)c1cccc(NC(=O)c2ccc(N(Cc3ccc(C)cc3)S(C)(=O)=O)cc2)c1	-1.2	-1.9	17101*	-2.1	-6.6
SMILES	BoNT-F LC inh	BoNT A protease	Bead autofluor	Anthrax LF prot	MazF activator
COc1ccc(NC(=O)CSc2nc3ccccc3c(=O)n2CCNC(C)=O)c(OC)c1	-3.1	-1.5	9748	-2.1	6.5
O=C(Nc1ccc2c(c1)OCO2)C1CCCN(c2nc3ccccc3s2)C1 (centres undefined)	14.2	12.7	18282*	-2.7	4.6
CCc1ccc(C(O)c2ncc(-c3cccc(C(F)(F)F)c3)[nH]2)cc1 (centres undefined)	-6.6	-0.6	3805	-0.6	nt
COc1cc(NC(=O)Nn2cnnc2)cc(OC)c1OC	-5.9	1.2	4384	2.9	-9.1
CCOC(=O)c1[nH]c(C)c(C(=O)OCC(=O)NC(=O)NC(C)(C)C)c1C	3.7	1.1	20160*	-1.7	2.4
Cn1cncc1C#Cc1ccc2cc(C3(O)CCCCC3)oc(=O)c2c1	1.1	-0.4	3290	-0.6	76.3*
COc1ccccc1N(CN1CCCC1=O)C(=O)c1c(F)cccc1Cl	-2.4	?	?	-6.8	-12.7
CC(C)(C)c1ccc(OCCOCCn2cnc3ccccc3c2=O)cc1	-3.9	-0.3	4574	1.1	-6.2
COc1cccc(C(=O)Nc2ccc(S(=O)(=O)NCc3ccco3)cc2)c1	-0.1	-1.4	24328*	-2.5	9.2
CCc1ccccc1NC(=O)CC1S/C(=N\c2nccs2)N(CC)C1=O (centres undefined)	0.4	-1.6	17187*	-1.1	-1.9
CCc1nnc2n1N=C(c1ccc(OC)cc1)CS2	-10.3	-3.1	17512*	-4.5	9.4
Cn1cc(CN2CCc3ccccc3C2)c2ccccc21	-3.5	-2.7	21029*	1.3	-0.9
Cc1cccc(C)c1NC(=O)c1sccc1SCc1cccc(C(F)(F)F)c1	-5.5	-4.0	17658*	-1.8	-2.8
COC(=O)c1ccc2c(=O)[nH]c(COC(=O)c3c(-c4ccccc4)noc3C)nc2c1	-1.4	1.6	5172	-1.9	-0.3
CC(=O)c1ccc(NC(=O)C2CC(=O)N(Cc3ccccc3)C2)cc1 (centres undefined)	9.5	7.3	17232*	-14.5	8.0
Cn1c(SCC(=O)c2ccccc2)nnc1-c1ccc(O)cc1	3.4	1.2	20320*	1.2	10.0
CN1C(=O)NC(=O)C2(Cc3ccccc3N3CCOCC32)C1=O (centres undefined)	-5.5	?	17659*	2.7	4.9
CC(=O)c1ccc(S(=O)(=O)Oc2ccc(C(=O)O)cc2Cl)cc1	-5.4	-1.1	3796	3.4	0.2
Cn1cccc1/C=C1\Cc2ccccc2C1=O	1.8	0.8	4221	0.1	-12.1
COC(=O)c1c(NC(=O)/C=C/c2ccco2)sc2c1CCC2	2.0	0.8	2004	0.0	56.6*
C=CCn1c(SCC(=O)N(C(C)CC)C2CCS(=O)(=O)C2)nc2ccccc2c1=O (centres undefined)	-13.4	-5.2	?	-2.0	7.7
O=C(O)c1cccc(NS(=O)(=O)c2ccc3c(c2)OCCCO3)c1	-1.5	0.0	4190	2.0	5.4
COc1ccc2c(c1)C=C(C(=O)NCc1ccc(Cl)cc1)CO2	3.7	3.5	20111*	-0.7	1.2
O=C(NCCCN1CCOCC1)C1COc2ccccc2O1 (centres undefined)	-5.4	-1.1	16494*	-1.7	2.9
CN(Cc1ccc(Cl)cc1Cl)C(=O)CN1C(=O)NC2(CCCC2)C1=O	8.5	2.7	?	2.7	-0.4
Cc1cc(OCc2nn[nH]n2)c2c(-c3ccccc3)cc(=O)oc2c1	1.4	1.0	20272*	-2.5	4.6
CN(C)S(=O)(=O)NCCNC(=O)c1cc(OCC(F)(F)F)ccc1OCC(F)(F)F	-0.2	0.3	2622	1.1	-9.3
C=CCSc1ncccc1C(=O)NCc1ccccc1	3.3	3.0	21460*	-3.0	1.4
COc1ccc(NC(=O)c2oc3cc(C)c(C)cc3c2C)c(OC)c1	-79.3	-4.6	4751	1.9	6.3
O=C(NC12CC3CC(CC(C3)C1)C2)c1ccccc1	-7.2	0.0	4492	-4.3	-16.2
